Reference: the supplement of paper PMC6555819

Key:
Assay in all cases: PBM binding z-score (relative to random genomic background probes); higher = stronger binding; sequences stand for … in GC…GCGATTGACAGCGTAGAATGAAGG
[1] = system: FXR:RXRa (NR concentration 270 nM, RXRa partner concentration 90 nM)
In short: (§1)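 Random background probes are the reference for binding z-scores. These scores derive from regression-normalized fluorescence on custom Agilent 4×180K protein-binding microarrays incubated 1 h with ligand-free nuclear receptor dimers. Binding was detected with antibodies against each partner (one per run).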

[2] = system: LXRa:RXRa (NR concentration 270 nM, RXRa partner concentration 90 nM)
In short: as §1

[3] = system: LXRa homodimer (NR concentration 270 nM)
In short: as §1

[4] = system: LXRb:RXRa (NR concentration 270 nM, RXRa partner concentration 90 nM)
In short: as §1

[5] = system: LXRb homodimer (NR concentration 270 nM)
In short: as §1

[6] = system: PPARa:RXRa (NR concentration 270 nM, RXRa partner concentration 90 nM)
In short: as §1

[7] = system: PPARg:RXRa (NR concentration 180 nM, RXRa partner concentration 90 nM)
In short: as §1

[8] = system: PPARg:RXRa 270nM:90nM, anti-RXR (NR concentration 270 nM, RXRa partner concentration 90 nM)
In short: as §1

[9] = system: PPARg:RXRa 30nM:10nM, anti-RXR (NR concentration 30 nM, RXRa partner concentration 10 nM)
In short: as §1

[10] = system: PPARg:RXRa 90nM:30nM, anti-RXR (NR concentration 90 nM, RXRa partner concentration 30 nM)
In short: as §1

[11] = system: PPARg:RXRa DBDmut IVT, anti-RXR (DBD mutation: RXRa K156A/R161A, NR concentration 270 nM, RXRa partner concentration 90 nM)
In short: as §1

[12] = system: PPARg:RXRa IVT, anti-PPARg (NR concentration 270 nM, RXRa partner concentration 90 nM)
In short: as §1

[13] = system: PPARg DBDmut:RXRa IVT, anti-PPARg (DBD mutation: PPARg1 K132A/R137A, NR concentration 270 nM, RXRa partner concentration 90 nM)
In short: as §1

[14] = system: PPARg DBDmut IVT, anti-PPARg (DBD mutation: PPARg1 K132A/R137A, NR concentration 270 nM)
In short: as §1

[15] = system: PPARg homodimer (NR concentration 180 nM)
In short: as §1

[16] = system: PXR:RXRa (NR concentration 270 nM, RXRa partner concentration 90 nM)
In short: as §1

[17] = system: PXR homodimer (NR concentration 270 nM)
In short: as §1

[18] = system: RARa:RXR (NR concentration 270 nM, RXRa partner concentration 90 nM)
In short: as §1

[19] = system: RARa homodimer (NR concentration 270 nM)
In short: as §1

[20] = system: RARb:RXRa (NR concentration 270 nM, RXRa partner concentration 90 nM)
In short: as §1

Sequence	PBM binding z-score [1]	PBM binding z-score [2]	PBM binding z-score [3]	PBM binding z-score [4]	PBM binding z-score [5]	PBM binding z-score [6]	PBM binding z-score [7]	PBM binding z-score [8]	PBM binding z-score [9]	PBM binding z-score [10]	PBM binding z-score [11]	PBM binding z-score [12]	PBM binding z-score [13]	PBM binding z-score [14]	PBM binding z-score [15]	PBM binding z-score [16]	PBM binding z-score [17]	PBM binding z-score [18]	PBM binding z-score [19]	PBM binding z-score [20]
GTACCAAGATGAATAGGTCGTTGATGAGTAGGCG	-0.271	-0.137	-0.17	-0.161	-0.482	0.287	0.526	-0.163	-0.282	-0.197	-0.366	-0.096	-0.257	0.255	0.369	-0.0822	0.0588	0.0569	0.21	0.0592
TCAGACAGGTGGAGGTAACTCAGGTACGCAGTCG	0.494	1.77	-0.167	0.998	0.354	0.55	0.357	1.4	3.1	2.3	1.72	-0.0459	0.459	-0.319	0.082	0.506	0.154	0.233	0.265	0.399
ACTAGCAGGCCAAGTTTCGGTCACTCAAACAAAG	-0.253	-0.249	0.38	-0.133	-0.471	-0.0764	-0.26	-0.531	-0.703	-0.73	0.73	0.753	-0.762	-0.738	-0.0877	-0.355	-0.0865	0.0207	-0.205	1.56
CAGCCTAGCTCAGGGCCAGTATAGGAGGAACGTT	-1.13	-1.14	-0.395	-1.15	-1.28	-1.21	-0.195	-1.24	-1.24	-1.17	-0.913	-0.949	-2.22	-2.03	-1.23	-0.988	-0.337	-1.33	-0.424	-0.591
TTACCAAGGTGAGCTGAGATCGTTGATCCAACTC	-0.243	-0.689	-0.907	-0.704	-1.18	0.12	-0.0237	0.4	-0.0278	0.278	1.12	1.5	-0.91	-0.653	-1.58	0.00925	-1.19	-0.376	-1.19	0.893
AGAATGATGTTATACGTAGATCAGGGAAGAAAGT	-0.301	-0.398	-0.0367	-0.288	-0.0572	-0.192	0.88	-0.156	0.198	-0.0681	-0.521	-0.0838	1.57	1.74	-0.218	-0.0656	0.403	-0.276	-0.0154	-0.18
TCTTGTAGATCAACAGGAGGTAAAGAAAGATCGA	-0.194	-0.0725	-0.569	-0.104	-0.41	0.461	0.106	1.19	2.4	1.96	1.4	0.479	0.613	0.824	-0.233	0.0383	-0.784	-0.044	-0.132	-0.124
